# Hits are enriched below; roughly 3.7% of the tested compounds scored in any of these assays.
# V-ATPase pHluor – regulators of yeast V-ATPase proton pumping, primary screen, pHLuorin cytosolic pH fluorescence | S. cerevisiae | response, % at 10 µM | actives 0.37% (n = 350,000); in the data active = response mostly above about 7.3%, no sharp cut-off; inactive = mostly below about 5.4%; also: actives read high
# TIM10 inh – growth inhibitors of isogenic TIM10 control yeast, primary screen, counter-screen for tim10-1 yeast inhibitor project, luminescence, uHTS; inhibition, % at 10 µM; S. cerevisiae TIM10 strain growth, BacTiter-Glo luminescence, 24 h; AID 463195, 2010; actives 1.4% (n = 330,000);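 active = inhibition of 40% or more at the single tested concentration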;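 also: wild-type TIM10 isogenic control strain grown at permissive 25 °C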
# tim23-1 inh – growth inhibitors of tim23-1 mutant yeast, primary screen, luminescence, uHTS; actives 1.3% (n = 330,000); inhibition, % at 20 µM; S. cerevisiae tim23-1 growth, BacTiter-Glo luminescence, 24 h;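 active = growth inhibition of the mutant yeast at or above 50%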;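 also: temperature-sensitive mutant grown at 25 °C; plate controls were DMSO-treated mutant yeast for no effect and medium wells lacking yeast for full effect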
# PfHsp90 set2 – growth inhibition of PfHsp90-expressing yeast, primary screen, antimalarial PfHsp90 inhibitor project, S. cerevisiae, BacTiter-Glo luminescence, single point, set 2; BacTiter-Glo ATP, 48 h; yeast lacking PDR1 and PDR3 efflux regulators; inhibition, % at 9.4 µM; actives 0.32% (n = 310,000); AID 504621, 2011;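 active = every replicate shows inhibition above about 80%, whatever the replicate mean, limit read from the data; inconclusive = mean inhibition reaches the set limit but some replicate falls short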;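 also: 0% = DMSO neutral controls and 100% = 20 µM radicicol positive controls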
# tim10-1 inh – growth inhibitors of tim10-1 mutant yeast, primary screen, luminescence, uHTS; actives 2.2% (n = 330,000); AID 463190, 2010; S. cerevisiae tim10-1 ts strain growth, BacTiter-Glo, 24 h; inhibition, % at 20 µM;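 active = inhibition of at least 40%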;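 also: mutant grown at 25 °C; 0% = DMSO wells with yeast and 100% = wells holding no yeast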
# tim10-1 conf – growth inhibitors of tim10-1 mutant yeast, confirmation, single concentration, luminescence, S. cerevisiae; shares compounds with tim10-1 inh; S. cerevisiae tim10-1 ts strain growth, BacTiter-Glo, 24 h; inhibition, % at 20 µM; actives 56% (n = 7,400); AID 463213, 2010;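 active = inhibition of yeast growth at or above a set limit in either of two repeat tests at 20 µM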;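 also: tim10-1 mutant grown at permissive 25 °C to find synthetic lethal compounds; 0% = DMSO yeast wells and 100% = medium wells without yeast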
# TIM10 conf – growth inhibitors of wild-type TIM10 yeast, confirmation, counter-screen for tim10-1 synthetic lethality project, single concentration, luminescence, S. cerevisiae. S. cerevisiae tim10 strain growth, BacTiter-Glo luminescence, 24 h. inhibition, % at 10 µM. actives 63% (n = 4,600). shares compounds with TIM10 inh;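 active = inhibition of yeast growth at or above a set limit in either of two replicates at 10 µM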;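 also: this counterscreen used the strain with wild-type TIM10; 0% = yeast with DMSO and 100% = medium wells lacking yeast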
# tim23-1 conf – tim23-1 mutant yeast growth inhibitors, confirmation, luminescence, single concentration | shares compounds with tim23-1 inh | inhibition, % at 20 µM | actives 83% (n = 4,400) | S. cerevisiae tim23-1 growth, BacTiter-Glo luminescence, 24 h | AID 463218, 2010;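 active = inhibition above about 39% in either of two replicate wells at 20 µM, limit read from the data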;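 also: temperature-sensitive tim23-1 mutant grown at 25 °C; 0% = DMSO wells with yeast and 100% = medium wells without yeast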
# Starred values were filed as active, the others as inactive; ? = inconclusive; . = no result shown.
SMILES,V-ATPase pHluor,TIM10 inh,tim23-1 inh,PfHsp90 set2,tim10-1 inh,tim10-1 conf,TIM10 conf,tim23-1 conf
CCOC(=O)c1c(C)[nH]c(C)c1C(=O)COC(=O)[C@@H](NC(=O)c1ccco1)C(C)C,3,7,13,-14,16,.,.,.
CCN(CC)C(=S)SSC(=S)N(CC)CC,3,50*,64*,107*,88*,99*,100*,99*
CCc1ccc(N=Nc2ccc(O)c3[nH]cnc23)cc1,0,25,37,-16,29,.,.,.
COc1ccc(O)c(C(=O)c2cnn(S(=O)(=O)c3ccc(C)cc3)c2)c1,-2,26,52*,-7,54*,35*,.,52*
CC(=O)c1c(C)[nH]c(C(=O)Nc2ccc(Cl)cc2)c1C,0,0,28,-28,10,.,.,.
COc1ccc(/C=N/Nc2cc(N3CCCC3)nc(N3CCCC3)n2)cc1,3,27,68*,5,45*,18,.,44*
Cc1cc(C)cc(OCC(=O)Nc2nc(-c3cccnc3)cs2)c1,-3,-8,5,1,10,.,.,.
Cc1cccc(C(=O)O/N=C2/CC3CCC2(C)C3(C)C)c1 (configuration not stated),1,65*,59*,22,50*,65*,70*,66*
CC(SC1=NCCN1S(C)(=O)=O)c1ccccc1 (configuration not stated),4,4,0,-2,-6,.,.,.
COc1ccc2c(c1)sc1nc(-c3ccccc3)cn12,-2,-1,60*,24,40*,19,.,67*
O=C(N/C(=C\c1ccc([N+](=O)[O-])cc1)C(=O)N1CCCCC1)c1ccccc1,-1,1,22,-14,28,.,.,.
Cc1ccnc(Nc2nc(-c3sc(C)nc3C)cs2)c1,0,39,82*,5,48*,25,.,58*
COc1cccc(C(=O)NNC(=O)c2ccccc2)c1,-3,1,-4,0,2,.,.,.
Cc1c(C(=O)NCc2ccc3c(c2)OCO3)oc2ccccc12,-3,41*,53*,.,48*,42*,28,55*
C=CCSc1nsc(NC(=O)Nc2ccc(F)cc2)n1,2,66*,78*,-1,62*,74*,65*,78*
CC(Oc1ccc(Cl)cc1)C(=O)NCCN1C(=O)S/C(=C\c2cccnc2)C1=O (configuration not stated),2,40,48,-18,39,.,.,.
Cc1ccc(NC(NC(=O)c2ccccn2)C(Cl)(Cl)Cl)cc1 (configuration not stated),-1,27,21,5,30,.,.,.
O=C(C[n+]1cccc(O)c1)Nc1ccc(Br)cc1,-1,-16,-4,17,-7,.,.,.
CN1C(=O)N(C)C2(c3ccccc3)NC(=O)NC12c1ccccc1 (configuration not stated),-1,0,-8,18,7,.,.,.
NC(=S)N/N=C/c1ccccc1OCCSc1ccc(Cl)cc1,4,57*,54*,-29,43*,32*,3,34
CCOC(=O)/C=C/C(=O)Nc1ccc(Oc2ccccc2)cc1,4,33,55*,.,50*,49*,.,66*
Cc1cccc(C(=O)O/N=C(\N)Cc2cccc3ccccc23)c1,-1,77*,81*,34,43*,30*,84*,64*
Cc1ccc(N(C)S(=O)(=O)c2cccc(C(=O)Nc3nc4ccccc4[nH]3)c2)cc1,-1,34,56*,-17,41*,42*,.,53*
COc1cc(SC)ccc1C(=O)Nc1nc2ccccc2[nH]1,2,88*,93*,96*,90*,91*,88*,94*
Cc1ccc(/C(N)=N/OC(=O)Cc2cccc3ccccc23)cc1,4,62*,50*,-6,57*,58*,54*,46*
SMILES,V-ATPase pHluor,TIM10 inh,tim23-1 inh,PfHsp90 set2,tim10-1 inh,tim10-1 conf,TIM10 conf,tim23-1 conf
O=C(COC(=O)/C=C/c1ccc2ccccc2n1)NNC(=O)c1ccccc1,0,.,.,.,.,.,.,.
O=C1c2ccccc2C(=O)c2c([N+](=O)[O-])ccc(O)c21,6,35,59*,-13,59*,38*,.,69*
Cc1nc(-c2ccc(F)cc2)c(CC(=O)Nc2ccc(C)c(S(=O)(=O)N3CCOCC3)c2)s1,-2,3,-2,-9,-13,.,.,.
COc1ccc2c(C#CCCO)c(-c3ccc(S(C)(=O)=O)cc3)sc2c1,-2,27,19,.,23,.,.,.
Oc1ccccc1C1Nc2cccc3cccc(c23)N1,0,46*,77*,-43,52*,52*,44*,74*
CCOC(=O)C1Nc2ccccc2C2c3ccccc3CC12 (configuration not stated),-3,35,59*,8,50*,51*,.,60*
N#CC1CC(c2ccccc2)=NN1c1ccccc1[N+](=O)[O-] (configuration not stated),0,39,30,5,39,.,.,.
CC(C)N=c1cc2n(-c3ccc(Cl)cc3)c3ccccc3nc-2cc1Nc1ccc(Cl)cc1,4,24,58*,11,41*,2,.,57*
O=C(Nc1ccccc1N1CCCCC1)C1CC(=O)N(c2ccccc2F)C1 (configuration not stated),0,19,41,-5,21,.,.,.
CCC(=O)NC(=S)NNC(=O)c1ccccc1[N+](=O)[O-],3,53*,56*,10,45*,76*,60*,64*
Cc1cccc(N2CCN(C(=S)NCc3ccco3)CC2)c1C,3,20,53*,-41,55*,48*,.,43*
COc1ccc(N(C(=O)c2snc(C(N)=O)c2N)C(C(=O)NC2CCCC2)c2cccs2)c(OC)c1 (configuration not stated),3,18,29,-3,7,.,.,.
O=C(/C=C/c1ccc(F)cc1)c1cc(Br)ccc1O,-13,53*,50*,1,45*,71*,70*,22
CC(=O)c1ccc(NC(=S)N2c3ccccc3CC2C)cc1 (configuration not stated),-2,10,25,6,-19,.,.,.
CC1CN(C(=O)c2cccc(C(=O)N3CC(C)OC(C)C3)c2)CC(C)O1 (configuration not stated),-2,8,15,-11,7,.,.,.

# Source: PubChem
